# Screens as filed in PubChem BioAssay.
# Mtb hypoxia inh = Mtb hypoxia fluorescent reporter inhibition. M. tuberculosis hypoxia-regulated fluorescent reporter, fluorescence. fluorescence inhibition, % (test concentration not listed). 0.1% of 300,000 active. AID 1159583; in the data active = fluorescence inhibition mostly above about 23%, no sharp cut-off; inactive = mostly below about 17%
# CCHFV vOTU inh = blocks the CCHF virus ovarian tumor domain protease. CCHFV vOTU protease, Pep-AMC fluorescence. inhibition, % at 11.5 µM. 0.55% of 370,000 active; in the data active = inhibition above about 30%; also: 0% = vehicle wells with enzyme and 100% = no enzyme wells
# RecA splice inh = blocks M. tuberculosis RecA intein splicing | P9WHJ3 | cell-free RecA intein splicing, fluorescence | inhibition, % (no concentration beside the values) | 0.75% of 290,000 active | AID 2221; in the data active = inhibition above about 30%; inconclusive = no clear call, values can overlap the other calls;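 also: 0% = vehicle wells and 100% = reference inhibitor control wells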
# Target sequence (P9WHJ3 whole entry, looked up, canonical isoform): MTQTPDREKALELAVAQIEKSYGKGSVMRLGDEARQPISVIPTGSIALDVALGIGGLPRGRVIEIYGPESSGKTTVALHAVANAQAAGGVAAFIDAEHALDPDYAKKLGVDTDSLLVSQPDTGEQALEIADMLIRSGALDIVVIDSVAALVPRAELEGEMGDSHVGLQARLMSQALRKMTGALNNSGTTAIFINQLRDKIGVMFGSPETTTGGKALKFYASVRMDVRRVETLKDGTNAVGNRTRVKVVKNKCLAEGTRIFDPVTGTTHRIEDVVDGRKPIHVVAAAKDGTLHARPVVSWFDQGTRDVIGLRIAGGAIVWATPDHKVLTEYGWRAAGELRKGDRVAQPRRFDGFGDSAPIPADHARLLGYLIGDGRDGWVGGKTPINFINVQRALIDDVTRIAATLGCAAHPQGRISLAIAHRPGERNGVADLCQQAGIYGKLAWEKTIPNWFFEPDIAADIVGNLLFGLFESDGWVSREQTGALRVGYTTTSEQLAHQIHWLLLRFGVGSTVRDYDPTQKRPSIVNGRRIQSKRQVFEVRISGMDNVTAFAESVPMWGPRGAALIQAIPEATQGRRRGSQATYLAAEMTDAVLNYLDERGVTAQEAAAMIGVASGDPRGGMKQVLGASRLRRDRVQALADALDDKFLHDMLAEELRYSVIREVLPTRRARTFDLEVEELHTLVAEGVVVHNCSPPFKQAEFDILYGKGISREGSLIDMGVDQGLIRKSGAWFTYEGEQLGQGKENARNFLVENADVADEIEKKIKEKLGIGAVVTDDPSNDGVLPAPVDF
# PfHsp40 rescue = compounds rescuing yeast from Plasmodium falciparum HSP40 toxicity | S. cerevisiae expressing PfHsp40, growth rescue, ATP luminescence | growth rescue, % at 12.5 µM | 0.68% of 340,000 active | AID 504582; in the data active = growth rescue above about 28%, passing the limit was not always enough; inconclusive = no clear call, values can overlap the other calls;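 also: yeast W303a lacking pdr1 and pdr3 grown in galactose medium; growth measured after three days at 30 °C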
# Mtb betalactam = beta-lactam sensitization of Mtb H37Rv | inhibition, % at 25 µM | 0.27% of 330,000 active | M. tuberculosis H37Rv growth with meropenem, percent inhibition; call rule not given here;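 also: growth measured after seven days incubation then overnight dye step; 0% = bacteria only wells and 100% = bacteria with antibiotic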
# * hit, by the source's call; ? = inconclusive; . = no result shown. Rows were chosen to be rich in hits. Some 1.7% of all compounds tested hit in one or more screens of this group.
SMILES,Mtb hypoxia inh,CCHFV vOTU inh,RecA splice inh,PfHsp40 rescue,Mtb betalactam
Fc1ccc(-c2nc(-c3cccs3)[nH]c2-c2ccc(F)cc2)cc1,-4,6,4,129*,-5
CCCCNC(=S)N(C)N=Cc1ccc(OCc2ccc(C(=O)OC)cc2)c(OC)c1,5,.,.,.,.
Cc1[nH]nc(C(=O)NN=Cc2ccccc2Cl)c1N=NN(C)C,.,-8,.,41*,.
CO[C@@]1(NC(=O)C2SC(=C(C(N)=O)C(=O)O)S2)C(=O)N2C(C(=O)O)=C(CSc3nnnn3C)CSC21 (stereo partly specified),4,.,.,.,.
COc1ccc(C(=O)N/N=C/c2sc3ccccc3c2O)cc1,.,.,-11,262*,67
COc1ccc(CN2CCN(C(c3ccc(F)cc3)c3ccc(F)cc3)CC2)c(OC)c1OC,-8,0,23,39*,93
C#CCOCCOCCOCCNc1nc(N2CCN(C(=O)C(CC(N)=O)n3cc(C(N)CC(N)=O)nn3)CC2)nc(N2CCN(C(=O)C(CCCN=C(N)N)n3cc(C(N)C(C)CC)nn3)CC2)n1 (stereo unspecified),5,.,.,.,.
Cc1cc(C(=O)NNC(=S)NC(=O)/C=C/c2ccccc2Cl)n[nH]1,1,-13,5,56*,-13
O=C(c1ccc([N+](=O)[O-])s1)N1CCCc2ccccc21,5,11,3,1,95
O=C(Nc1ccc(Cl)c(Cl)c1)C1CC(=O)N(c2ccc(Br)cc2)C1 (stereo unspecified),1,-17,6,31*,92
COc1ccc(OC)c(C(O)=CC(=O)C(=O)Nc2cc(C)cc(C)c2)c1,5,.,.,.,.
Cc1ccc(C(=O)NCC(=O)OCN2C(=O)c3ccccc3C2=O)cc1C,4,0,.,0,6
c1ccc(Oc2cccc(OCCCn3cncn3)c2)cc1,.,15,3,95*,0
Cc1cc(C)nc(SCc2cc(=O)c(OC(=O)c3ccco3)co2)n1,-5,-8,1,0,0
CC(=O)Nc1cccc(-c2ccnc3c2CC(C)(C(=O)Nc2cccc(OC(F)(F)F)c2)O3)c1 (stereo unspecified),.,13,.,.,.
O=C(COc1ccccc1-c1ccccc1)NN=Cc1ccccn1,-4,.,.,.,.
COc1ccc(C(=NO)C(=NO)c2ccc(OC)cc2)cc1,1,.,.,.,.
Oc1ccc2c3c1O[C@H]1c4oc5ccccc5c4C[C@@]4(O)[C@@H](C2)N(CC2CC2)CC[C@]314,.,2,2,34*,-10
CCN(C(C)=O)c1cnc(C=NNC(N)=S)c2ccccc12,.,9,.,82*,.
CCC(=O)NNC(=S)NC(=O)c1ccc(C)cc1,2,-11,0,69*,72
COc1ccc(C(=O)CC(=O)C(=O)Nc2cccc(F)c2)cc1,9,19,1,39*,-2
Cc1ccsc1C(=O)N1CCCC(CCC(=O)NCc2ccccc2F)C1 (stereo unspecified),5,20,0,37*,-4
N#CC(=NNc1ccc(F)cc1)C(=N)N1CCCCC1,8,.,.,.,.
COC(=O)C1=C(C)NC(C)=C(C(=O)OC)C1c1ccccc1[N+](=O)[O-],.,0,-2,37*,-4
O=Cc1cccc(Oc2ncccn2)c1,0,-11,-3,-1,6
SMILES,Mtb hypoxia inh,CCHFV vOTU inh,RecA splice inh,PfHsp40 rescue,Mtb betalactam
O=c1[nH]cc(NCc2ccccc2)c(=O)[nH]1,.,0,.,0,.
CN(C)c1cccc2c(C=NO)ccc(N(C)C)c12,6,.,.,.,.
COC(=O)C1=C(c2ccc(F)cc2OCc2ccccc2)CC2CCC1N2C(=O)NCc1ccc([N+](=O)[O-])cc1 (stereo unspecified),17,.,.,.,.
CC(C)C(=O)NC(c1cccc([N+](=O)[O-])c1)c1ccc2cccnc2c1O (stereo unspecified),9,-1,2,228*,7
Cc1cc(O)c(Sc2ncn[nH]2)cc1NS(=O)(=O)c1ccc(Cl)cc1,-8,-3,.,0,0
CC(=O)NC(c1ccc2ccccc2c1)c1ccc2cccnc2c1O (stereo unspecified),.,0,-1,85*,8
COc1ccc(N=Nc2ccc(N)nc2N)cc1,.,7,0,0,0
COc1ccc(N(C(=O)c2ccncc2)S(=O)(=O)c2ccc(F)cc2)cc1,.,25,.,436*,?
FC(F)(F)c1ccc(C2[C@H]3CN(Cc4cccnc4)[C@H](c4ccccc4)C34CC2(c2cccnc2)C4)cc1 (stereo partly specified),.,15,40*,0,98
NCCCCC1CNC(=O)C(=O)N1CCc1cc(C(F)(F)F)cc(C(F)(F)F)c1 (stereo unspecified),17,.,.,.,.
O=[N+]([O-])c1ccc(-c2nc(-c3cccs3)c(-c3cccs3)[nH]2)cc1,4,21,-4,438*,99
COc1cccc2c1C(=O)c1c(O)c3c(c(O)c1C2=O)CC(O)(C(=O)CO)CC3OC1CC(N(C)C)C(O)C(C)O1 (stereo unspecified),.,12,.,100*,.
Cc1cc(C(=O)COC(=O)Cc2n[nH]c(=O)c3ccccc23)c(C)n1-c1cccc(C(F)(F)F)c1,8,28,6,96*,75
CC1(C)CC[C@]2(C(=O)O)CC[C@]3(C)C(=CCC4[C@@]5(C)CCC(O)C(C)(C)C5CC[C@]43C)C2C1 (stereo partly specified),-1,.,.,.,.
COc1cc(NS(=O)(=O)c2ccc(NC(=S)NC(=O)/C=C/c3ccc(F)cc3)cc2)ncn1,.,8,1,0,-8
CC1=NN(c2ccccc2)C(=O)/C1=C/C=C/C=C/N(C)C,63*,16,.,.,13
Cc1cccc(C(=O)NC(=S)Nc2ccccc2C(F)(F)F)c1,0,4,-4,-1,-1
O=[N+]([O-])c1ccc(N2CCOCC2)c2ccncc12,-4,5,30*,-1,3
CC(=NNC(=O)CSc1nc(C)[nH]c1[N+](=O)[O-])c1ccc(F)cc1,3,.,.,.,.
Cc1cc(N/N=C/c2ccccc2O)c2ccccc2n1,.,2,1,0,99
O=S(=O)(Nc1cccc2ccccc12)c1ccccc1,7,-2,0,0,-1
CCOC(=O)c1c(NC(=O)Cn2nnc3ccccc32)sc2c1CCC(C)C2 (stereo unspecified),.,8,9,1,-10
Cn1c(=O)cc(OCC(=O)N2CCN(c3cccc(C(F)(F)F)c3)CC2)c2ccccc21,-5,1,-2,48*,2
C#CCOCCOCCOCCNc1nc(N2CCN(C(=O)C(CCC(=O)O)n3cc(C(N)CCCCN)nn3)CC2)nc(N2CCN(C(=O)C(CCCN=C(N)N)n3cc(C(N)C(C)CC)nn3)CC2)n1 (stereo unspecified),-2,.,.,.,.
CC1CCN(C2=C(NS(=O)(=O)c3ccccc3)C(=O)c3ccccc3C2=O)CC1,2,1,8,1,-3
SMILES,Mtb hypoxia inh,CCHFV vOTU inh,RecA splice inh,PfHsp40 rescue,Mtb betalactam
CC1NC(=O)C(CCCN=C(N)N)NC(=O)c2cc([N+](=O)[O-])cc(I)c2NCCCC(C(N)=O)NC1=O (stereo unspecified),15,.,.,.,.
CN1CCN(C(=O)c2cc(COc3c(F)cccc3F)on2)CC1c1ccccc1 (stereo unspecified),4,12,1,80*,5
CC(CC(=O)NCc1ccco1)=NNC(=O)Cc1ccccc1,-1,.,.,.,.
CCCCn1c(NC(=O)c2ccc(F)cc2)c(C#N)c2nc3ccccc3nc21,.,.,25,.,5
COc1cccc(-c2sc3ccc(OC)cc3c2-c2ccc(OCCN3CCOCC3)cc2)c1,.,12,.,4,55
CC(C)Cn1c(=O)c(C(=O)Nc2ccncc2)c(O)c2ccccc21,42*,-5,-1,0,100
COc1ccc(CC(=O)N/N=C(/C)CC(=O)N(C)c2ccccc2)cc1,.,-1,30*,-1,-5
O=C(NN=Cc1cccs1)c1cc(-c2ccncc2)nc2ccccc12,-1,.,.,.,.
C=C(C)C(=O)NC1=NN(c2ccccc2)C(=O)C1,-2,11,73*,3,-4
Cc1c(Cc2ccccc2)sc(N=Cc2ccc3ccccc3c2)c1C(N)=O,2,.,.,.,.
